Bioassay records as filed in PubChem.
Shown is part of a subset that was picked to be rich in hits.
Pf Dd2 inh = qHTS Primary assay for Inhibitors of Plasmodium falciparum Dd2 growth in vitro | Potency, µM (highest dose often 28.9 µM), hits mostly inhibitors | 120,000 compounds, 4.3% hits | AID 1347417, 2020 | P. falciparum Dd2 growth, SYBR Green, 72 h; active means well fitted inhibition curve with a large enough effect; further: nearly all actives have a fitted effect of over 65% in size
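Infected erythrocytes (Dd2, 0.3% parasitemia, 2.5% hematocrit final) are added to compound in RPMI-1640/Albumax II medium, grown 72 h at 37C in low oxygen, then lysed with saponin/Triton-X containing SYBR Green and read by fluorescence.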
Numbers stand for hits; . = inactive; ! = repeats disagree.

SMILES | Pf Dd2 inh
COc1ccc(Cl)cc1NC(=O)CSC1=Nc2ccccc2C2=NC(CCC(=O)NCc3ccc(F)cc3)C(=O)N12 (configuration not stated) | .
COc1ccc(Cl)cc1NC(=O)CCC1CCCN(S(=O)(=O)C2CC2)C1 (configuration not stated) | .
O=C(Cc1ccccc1Cl)N1CCC[C@H]1c1nc(-c2ccccc2)no1 | .
CC1(c2ccccc2)N(Cc2cccnc2)C(=O)OC12CCN(C(=O)c1ccc(Oc3ccccc3)cc1)CC2 (configuration not stated) | 6.31µM
Cc1ccc(CNC(=O)c2nnn3cc(-c4ccc(F)cc4)[nH]c(=O)c23)cc1 | .
Cc1ccc(/C=C/c2nc3ccccc3n2S(=O)(=O)c2ccc(Br)cc2)cc1 | 5.62µM
Cn1nnnc1SCCCNCc1cc(Br)ccc1OCc1ccccc1F | 7.9µM
O=C(CSc1nc(=O)n(Cc2cccnc2)c2c1CCC2)Nc1cccc(Cl)c1 | .
O=C(c1ccccc1F)N1CCn2c(nn(-c3ccc(F)cc3)c2=O)C1 | .
COc1cc(C2C(C(=O)Nc3ccc(Cl)cc3)=C(C)Nc3nc(SC)nn32)cc(OC)c1OC (configuration not stated) | .
CN(C)S(=O)(=O)N1CCCC(c2nc(-c3cccnc3)no2)CCNC(=O)CC1 (configuration not stated) | .
NCCC(=O)N1CCCC(N2CCN(c3ccccc3F)CC2)C1 (configuration not stated) | .
COc1ccc(NC(=O)Nc2cccc(OCc3cc(=O)n4cccc(C)c4n3)c2)c(OC)c1 | .
CCN(CC)S(=O)(=O)c1ccc2oc(C(=O)Nc3ccc(Br)cc3F)c(C)c2c1 | .
COc1cccc(OCc2nc3ccccc3n2CCOc2ccccc2)c1 | .
COc1cccc(-c2noc(Nc3cc(C)cc(C)c3)n2)c1OC | .
Cn1ccc(CN2CCn3c(nn(-c4ccc(F)cc4F)c3=O)C2)c1 | 8.9µM
COc1cc(-c2oc3ccc(C)cc3c(=O)c2O)cc(OC)c1OC | 12.6µM
Cc1ncsc1CN1CCCCCNC(=O)CC1c1ccccc1 (configuration not stated) | .
C=CCOC(=O)C1=C(C)N=C2SC=C(CC(=O)NC3CC3)N2C1c1cccc(C)c1 (configuration not stated) | .
O=C(C1CC1)N1CCCCCCn2c(nnc2-c2ccc(F)cc2)CC1 | .
O=C(CCc1ccnc(N2CCCC2)c1)NCc1ccc(F)c(Cl)c1 | 3.2µM
CN(C)c1ccc(-c2nnc([C@H]3CCN(Cc4ccccc4F)C3)o2)cc1 | .
COc1ccc(CNC(=O)C2CCCN(S(=O)(=O)c3cccc4nsnc34)C2)cc1 (configuration not stated) | .
CC1CCC2(CC1)OCC(C(=O)N1CCOCC1)N2C(=O)c1ccccc1F (configuration not stated) | .
SMILES | Pf Dd2 inh
COc1ccc(Nc2cc(C(=O)NCCc3ccccc3)c3ccccc3n2)cc1OC | .
CCN(C1CCOCC1)C1CN(C(C)=O)C1 | .
O=C(NCc1cccs1)c1ccc(CSc2nc3ccncc3n2Cc2ccccc2F)cc1 | 13µM
COc1ccc(OC)c(NC(=O)c2ccc3nc(C(C)C)oc3c2)c1 | .
CC(C)(C)CC(=O)N1CCN2C(=O)c3cc(Br)ccc3NC(=O)[C@H]2C1 | .
CCOc1ccc(OCC)c(NC(=O)c2cnc(SC)nc2-c2ccccc2)c1 | .
CCOc1ccc(C2Cn3nnc(-c4nc(-c5ccc(C)c(C)c5)no4)c3CO2)cc1 (configuration not stated) | .
CC1=C(c2ccc(C)c(C)c2)S(=O)(=O)N=C1N1CCC(C(=O)Nc2ccc(Cl)cc2)CC1 | .
CN1CCN(C(CNC(=O)C(=O)Nc2cccc(Cl)c2)c2ccc3c(c2)OCO3)CC1 (configuration not stated) | 7.08µM
COc1cc(Cl)ccc1C(=O)N1CCC(N2CC3CC(C2)[C@H]2CCCC(=O)N2C3)CC1 (some centres not stated) | .
COc1ccc(-c2nc3c(c(=O)[nH]2)CCN(C(=O)c2nccc4ccccc24)C3)cc1 | 5µM
COc1ccc(C)cc1-c1ccc(COc2ccc3c(cnn3CCC(=O)O)c2)cc1 | .
Cc1cccc(Cn2cc(C(=O)Nc3cc(F)ccc3F)ccc2=O)c1 | .
CCCn1c(C)cnc1CC1CCCN(S(=O)(=O)c2cn(C)cn2)C1 (configuration not stated) | .
O=C1NC(=NC2CCCCC2)C2(CCN(Cc3ccc(F)cc3)C2)N1c1cc(F)cc(F)c1 (configuration not stated) | 1.78µM
CC(C)(C)OC(=O)N1CCC(c2c(C(=O)N3CCN(c4ncccn4)CC3)cnn2-c2ccccc2)CC1 | .
CCCCN(CC)CCCNC(=O)c1cc2c(=O)[nH]c3ccccc3c2n1C | 8.9µM
